# Measurements as given in the supplement of paper PMC4022240.
# ± gives the standard deviation.
# T1: HaloTag-ATRX ADD domain (163-292)
# T1 chain: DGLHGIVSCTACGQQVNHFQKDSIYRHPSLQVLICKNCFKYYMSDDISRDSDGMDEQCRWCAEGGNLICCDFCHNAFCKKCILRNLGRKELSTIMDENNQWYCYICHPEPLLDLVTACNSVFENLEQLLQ
# B1: H3 20-32 L A T Kme2 A A R K S A P A T (peptide)
# chain: LATKAARKSAPAT
# B2: H3 20-32 L A T Kme2 A A R Kac S A P A T (peptide)
# chain: LATKAARKSAPAT
# B3: H3 20-32 L A T Kme2 A A R Kme S A P A T (peptide)
# chain: LATKAARKSAPAT
# B4: H3 20-32 L A T Kme2 A A R Kme2 S A P A T (peptide)
# chain: LATKAARKSAPAT
# B5: H3 20-32 L A T Kme2 A A R Kme3 S A P A T (peptide)
# chain: LATKAARKSAPAT
# B6: H3 20-32 L A T Kme3 A A R K S A P A T (peptide)
# chain: LATKAARKSAPAT
# B7: H3 20-32 L A T Kme3 A A R Kac S A P A T (peptide)
# chain: LATKAARKSAPAT
# B8: H3 20-32 L A T Kme3 A A R Kme S A P A T (peptide)
# chain: LATKAARKSAPAT
# B9: H3 20-32 L A T Kme3 A A R Kme2 S A P A T (peptide)
# chain: LATKAARKSAPAT
# B10: H3 20-32 L A T Kme3 A A R Kme3 S A P A T (peptide)
# chain: LATKAARKSAPAT
# How the values were obtained:
# Test in all cases: peptide microarray binding signal (635 nm), min-max normalized on array (fraction of array maximum); higher = stronger binding
# Conditions in all cases: peptide region: H3 20-32
# [1] = biological target: T1, HaloTag-ATRX ADD domain (163-292)
# Procedure, shortened: (§1)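 Within each library, mean intensities of triplicate spots were min-max scaled to give the binding signal. The spots were histone 13-mer peptide–cellulose conjugates on nitrocellulose with a Cy3 tracer, blocked overnight at 4°C. They were then probed for 1 h at 4°C using biotin-labelled HaloTag reader fusions (10 nM to 1 μM) with streptavidin-Alexa Fluor 647 or rabbit histone antibodies (1:10,000 to 1:2,000) with anti-rabbit Alexa 647, and scanned at 635 nm for signal and 532 nm for misprints on an Axon GenePix 4000B.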
# [2] = biological target: HaloTag-ING2 PHD (mouse Ing2 200-280)
# Procedure, shortened: as §1
# [3] = biological target: anti-H3K4me3 antibody ab8580
# Procedure, shortened: as §1
# [4] = biological target: anti-H3K9me3 antibody ab8898
# Procedure, shortened: as §1
# [5] = peptide modifications: H3K23me2, binder concentration: 1:2,000 dilution
# [6] = peptide modifications: H3K23me2, binder concentration: 1:10,000 dilution
# [7] = peptide modifications: H3K23me2 H3K27ac, binder concentration: 1:2,000 dilution
# [8] = peptide modifications: H3K23me2 H3K27ac, binder concentration: 1:10,000 dilution
# [9] = peptide modifications: H3K23me2 H3K27me1, binder concentration: 1:2,000 dilution
# [10] = peptide modifications: H3K23me2 H3K27me1, binder concentration: 1:10,000 dilution
# [11] = peptide modifications: H3K23me2 H3K27me2, binder concentration: 1:2,000 dilution
# [12] = peptide modifications: H3K23me2 H3K27me2, binder concentration: 1:10,000 dilution
# [13] = peptide modifications: H3K23me2 H3K27me3, binder concentration: 1:2,000 dilution
# [14] = peptide modifications: H3K23me2 H3K27me3, binder concentration: 1:10,000 dilution
# [15] = peptide modifications: H3K23me3, binder concentration: 1:2,000 dilution
# [16] = peptide modifications: H3K23me3, binder concentration: 1:10,000 dilution
# [17] = peptide modifications: H3K23me3 H3K27ac, binder concentration: 1:2,000 dilution
# [18] = peptide modifications: H3K23me3 H3K27ac, binder concentration: 1:10,000 dilution
# [19] = peptide modifications: H3K23me3 H3K27me1, binder concentration: 1:2,000 dilution
# [20] = peptide modifications: H3K23me3 H3K27me1, binder concentration: 1:10,000 dilution
# [21] = peptide modifications: H3K23me3 H3K27me2, binder concentration: 1:2,000 dilution
# [22] = peptide modifications: H3K23me3 H3K27me2, binder concentration: 1:10,000 dilution
# [23] = peptide modifications: H3K23me3 H3K27me3, binder concentration: 1:2,000 dilution
# [24] = peptide modifications: H3K23me3 H3K27me3, binder concentration: 1:10,000 dilution
binder,measurement,setting,value
B1,peptide microarray binding signal,"[1]; peptide modifications: H3K23me2, binder concentration: 50 nM",0.00671 ± 0.00021
same,peptide microarray binding signal,"[1]; peptide modifications: H3K23me2, binder concentration: 500 nM",0.0138 ± 0.00038
same,peptide microarray binding signal,"[2]; peptide modifications: H3K23me2, binder concentration: 10 nM",0.0263 ± 0.0081
same,peptide microarray binding signal,"[2]; peptide modifications: H3K23me2, binder concentration: 100 nM",0.0536 ± 0.02
same,peptide microarray binding signal,[3]; [5],0.00836 ± 0.0018
same,peptide microarray binding signal,[3]; [6],0.0156 ± 0.0071
same,peptide microarray binding signal,[4]; [5],0.00609 ± 0.0003
same,peptide microarray binding signal,[4]; [6],0.00479 ± 0.00052
B2,peptide microarray binding signal,"[1]; peptide modifications: H3K23me2 H3K27ac, binder concentration: 50 nM",0.008464 ± 6.7e-05
same,peptide microarray binding signal,"[1]; peptide modifications: H3K23me2 H3K27ac, binder concentration: 500 nM",0.01538 ± 0.00011
same,peptide microarray binding signal,"[2]; peptide modifications: H3K23me2 H3K27ac, binder concentration: 10 nM",0.0514 ± 0.0022
same,peptide microarray binding signal,"[2]; peptide modifications: H3K23me2 H3K27ac, binder concentration: 100 nM",0.0701 ± 0.0049
same,peptide microarray binding signal,[3]; [7],0.0156 ± 0.00055
same,peptide microarray binding signal,[3]; [8],0.0145 ± 0.00025
same,peptide microarray binding signal,[4]; [7],0.0072 ± 0.0012
same,peptide microarray binding signal,[4]; [8],0.00513 ± 0.00017
B3,peptide microarray binding signal,"[1]; peptide modifications: H3K23me2 H3K27me1, binder concentration: 50 nM",0.00715 ± 0.00054
same,peptide microarray binding signal,"[1]; peptide modifications: H3K23me2 H3K27me1, binder concentration: 500 nM",0.0135 ± 0.00043
same,peptide microarray binding signal,"[2]; peptide modifications: H3K23me2 H3K27me1, binder concentration: 10 nM",0.0174 ± 0.00096
same,peptide microarray binding signal,"[2]; peptide modifications: H3K23me2 H3K27me1, binder concentration: 100 nM",0.0216 ± 0.00093
same,peptide microarray binding signal,[3]; [9],0.00978 ± 0.0012
same,peptide microarray binding signal,[3]; [10],0.0104 ± 0.00071
same,peptide microarray binding signal,[4]; [9],0.00618 ± 0.00062
same,peptide microarray binding signal,[4]; [10],0.00628 ± 0.00021
B4,peptide microarray binding signal,"[1]; peptide modifications: H3K23me2 H3K27me2, binder concentration: 50 nM",0.00511 ± 6.7e-05
same,peptide microarray binding signal,"[1]; peptide modifications: H3K23me2 H3K27me2, binder concentration: 500 nM",0.00781 ± 0.00026
same,peptide microarray binding signal,"[2]; peptide modifications: H3K23me2 H3K27me2, binder concentration: 10 nM",0.0143 ± 0.0011
same,peptide microarray binding signal,"[2]; peptide modifications: H3K23me2 H3K27me2, binder concentration: 100 nM",0.0265 ± 0.003
same,peptide microarray binding signal,[3]; [11],0.001114 ± 9.2e-06
same,peptide microarray binding signal,[3]; [12],0.000799 ± 8.3e-06
same,peptide microarray binding signal,[4]; [11],0.000861 ± 5.4e-05
same,peptide microarray binding signal,[4]; [12],0.000692 ± 1.9e-05
B5,peptide microarray binding signal,"[1]; peptide modifications: H3K23me2 H3K27me3, binder concentration: 50 nM",0.0058 ± 9.2e-05
same,peptide microarray binding signal,"[1]; peptide modifications: H3K23me2 H3K27me3, binder concentration: 500 nM",0.00581 ± 0.00013
same,peptide microarray binding signal,"[2]; peptide modifications: H3K23me2 H3K27me3, binder concentration: 10 nM",0.01343 ± 4.8e-05
same,peptide microarray binding signal,"[2]; peptide modifications: H3K23me2 H3K27me3, binder concentration: 100 nM",0.0205 ± 0.00075
same,peptide microarray binding signal,[3]; [13],0.02482 ± 0.00013
same,peptide microarray binding signal,[3]; [14],0.0215 ± 0.00042
same,peptide microarray binding signal,[4]; [13],0.0892 ± 0.0073
same,peptide microarray binding signal,[4]; [14],0.0609 ± 0.0066
B6,peptide microarray binding signal,"[1]; peptide modifications: H3K23me3, binder concentration: 50 nM",0.00323 ± 0.00014
same,peptide microarray binding signal,"[1]; peptide modifications: H3K23me3, binder concentration: 500 nM",0.00476 ± 6.4e-05
same,peptide microarray binding signal,"[2]; peptide modifications: H3K23me3, binder concentration: 10 nM",0.00931 ± 0.00034
same,peptide microarray binding signal,"[2]; peptide modifications: H3K23me3, binder concentration: 100 nM",0.0181 ± 0.00055
same,peptide microarray binding signal,[3]; [15],0.0211 ± 0.0028
same,peptide microarray binding signal,[3]; [16],0.0168 ± 0.00023
same,peptide microarray binding signal,[4]; [15],0.0113 ± 0.0027
same,peptide microarray binding signal,[4]; [16],0.00634 ± 0.00064
B7,peptide microarray binding signal,"[1]; peptide modifications: H3K23me3 H3K27ac, binder concentration: 50 nM",0.00665 ± 0.00019
same,peptide microarray binding signal,"[1]; peptide modifications: H3K23me3 H3K27ac, binder concentration: 500 nM",0.0131 ± 0.00029
same,peptide microarray binding signal,"[2]; peptide modifications: H3K23me3 H3K27ac, binder concentration: 10 nM",0.0614 ± 0.0049
same,peptide microarray binding signal,"[2]; peptide modifications: H3K23me3 H3K27ac, binder concentration: 100 nM",0.0929 ± 0.0012
same,peptide microarray binding signal,[3]; [17],0.18 ± 0.021
same,peptide microarray binding signal,[3]; [18],0.218 ± 0.01
same,peptide microarray binding signal,[4]; [17],0.11 ± 0.011
same,peptide microarray binding signal,[4]; [18],0.042 ± 0.002
B8,peptide microarray binding signal,"[1]; peptide modifications: H3K23me3 H3K27me1, binder concentration: 50 nM",0.00426 ± 0.00018
same,peptide microarray binding signal,"[1]; peptide modifications: H3K23me3 H3K27me1, binder concentration: 500 nM",0.00776 ± 0.00023
same,peptide microarray binding signal,"[2]; peptide modifications: H3K23me3 H3K27me1, binder concentration: 10 nM",0.0209 ± 0.0012
same,peptide microarray binding signal,"[2]; peptide modifications: H3K23me3 H3K27me1, binder concentration: 100 nM",0.0322 ± 0.00049
same,peptide microarray binding signal,[3]; [19],0.0821 ± 0.0052
same,peptide microarray binding signal,[3]; [20],0.0667 ± 0.0068
same,peptide microarray binding signal,[4]; [19],0.0232 ± 0.0031
same,peptide microarray binding signal,[4]; [20],0.0156 ± 0.0017
B9,peptide microarray binding signal,"[1]; peptide modifications: H3K23me3 H3K27me2, binder concentration: 50 nM",0.00871 ± 0.00075
same,peptide microarray binding signal,"[1]; peptide modifications: H3K23me3 H3K27me2, binder concentration: 500 nM",0.0107 ± 0.0013
same,peptide microarray binding signal,"[2]; peptide modifications: H3K23me3 H3K27me2, binder concentration: 10 nM",0.0148 ± 0.0008
same,peptide microarray binding signal,"[2]; peptide modifications: H3K23me3 H3K27me2, binder concentration: 100 nM",0.0242 ± 0.0018
same,peptide microarray binding signal,[3]; [21],0.0639 ± 0.034
same,peptide microarray binding signal,[3]; [22],0.0807 ± 0.021
same,peptide microarray binding signal,[4]; [21],0.0464 ± 0.016
same,peptide microarray binding signal,[4]; [22],0.0257 ± 0.0034
B10,peptide microarray binding signal,"[1]; peptide modifications: H3K23me3 H3K27me3, binder concentration: 50 nM",0.00527 ± 0.00011
same,peptide microarray binding signal,"[1]; peptide modifications: H3K23me3 H3K27me3, binder concentration: 500 nM",0.00571 ± 0.00016
same,peptide microarray binding signal,"[2]; peptide modifications: H3K23me3 H3K27me3, binder concentration: 10 nM",0.0186 ± 0.00059
same,peptide microarray binding signal,"[2]; peptide modifications: H3K23me3 H3K27me3, binder concentration: 100 nM",0.0317 ± 0.00033
same,peptide microarray binding signal,[3]; [23],0.0764 ± 0.0055
same,peptide microarray binding signal,[3]; [24],0.116 ± 0.014
same,peptide microarray binding signal,[4]; [23],0.115 ± 0.01
same,peptide microarray binding signal,[4]; [24],0.08 ± 0.0081
